Sampled rows, rich in hits. Any-hit rate of the full collection: about 6.6%.
GRIN3A LBD mod – modulators (binders) of human NR3A ligand-binding domain; NR3A LBD differential scanning fluorimetry, Tm shift; 0% = protein alone, 100% = glycine-bound protein; Tm shift relative to glycine control, % at 25 µM; 340,000 compounds, 2.5% hits; AID 1259313;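 active means melting temperature shift of at least 10% of the positive control shift, at one fixed dose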
Beta cell apopt – beta cell apoptosis inhibition | INS-1E cytokine-induced death, ATP luminescence, 48 h; percent of positive-control rescue, neutral wells zero | protection from apoptosis, % (no concentration beside the values) | 300,000 compounds, 0.8% hits | AID 435005;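 active means Every replicate reaches about 75%, or at least half do and their mean reaches it too, limit read from the data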;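 further: 0% = cytokine-treated negative control wells and 100% = positive control rescue; higher means more ATP so stronger rescue from cytokine killing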
MPTP block – permeability transition pore inhibition. 360,000 compounds, 1.4% hits. inhibition, % at 10 µM. isolated mouse mitochondria, Ca2+ swelling absorbance, 30 min. AID 602449;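 active means inhibition of 50% or more, scaled per plate between neutral and stimulator controls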;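 further: 0% = DMSO wells given calcium and 100% = 1 mM EGTA wells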
Gli-Sufu antag – antagonists of Gli-Sufu signaling | Sufu-KO-LIGHT fibroblasts, Gli luciferase reporter luminescence | 340,000 compounds, 0.74% hits | inhibition, % at 5 µM;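 active means inhibition above about 55%, limit read from the data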;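 further: 0% = DMSO-treated cells and 100% = wells with medium but no cells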
CSC inhib – blocks cancer stem cells | AID 2717 | 300,000 compounds, 1.1% hits | cancer stem cell-like cells viability, luminescence | inhibition, % at 7.5 µM; in the data active means inhibition above about 75%; tested in HMLE shEcad cells
Mdm2-MdmX inh – disrupts the human Mdm2-MdmX interaction | inhibition, % at 8 µM | 330,000 compounds, 3% hits | O15151+Q00987 | AID 485346 | SaOS-2 split-luciferase Mdm2/MdmX complementation, luminescence;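 active means inhibition of at least 50% at 8 µM in the primary screen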
Mdm2 MdmX conf – human Mdm2/MdmX binding inhibition, confirmed; shares compounds with Mdm2-MdmX inh; luminescent assay; inhibition, % at 8 µM; 10,000 compounds, 55% hits; AID 489028; in the data active means inhibition above about 40%
Full FLuc ctr – counter-screen for Mdm2/MdmX inhibitors: full-length luciferase; shares compounds with Mdm2-MdmX inh; SaOS-2 full-length luciferase counterscreen, luminescence; inhibition, % at 8 µM; 6,200 compounds, 77% hits;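 active means mean inhibition at 8 µM reaching about 37%, which flags the compound as non-specific, limit read from the data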;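 further: p53-null SaOS-2 cells with luciferase driven by a doxycycline-inducible promoter; compound on cells about two nights before reading with doxycycline added after day one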
Gli-Sufu confirm – Gli-SUFU antagonism confirmation, single concentration; 2,500 compounds, 40% hits; shares compounds with Gli-Sufu antag; inhibition, % at 5 µM; Sufu-KO-LIGHT cells, Gli luciferase reporter, luminescence; AID 602428;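 active means mean inhibition at 5 µM reaching about 45%, limit read from the data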;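 further: plate controls were DMSO-treated cells for no effect and wells lacking cells for full effect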
SufuKO cytotox – cytotoxicity counter-screen for Gli-SUFU antagonists | shares compounds with Gli-Sufu antag | Sufu-KO-LIGHT cells cytotoxicity, ATP luminescence | cytotoxicity, % at 5 µM | 2,500 compounds, 32% hits;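 active means mean cytotoxicity at 5 µM above about 25%, limit read from the data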;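 further: cells exposed to compound overnight for roughly 16 to 18 hours; plate controls were DMSO wells with cells for no effect and medium without cells for full effect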
Wnt3a cs – counter-screen for Gli-SUFU antagonists: Wnt3a reporter inhibition. 2,500 compounds, 20% hits. inhibition, % at 6.25 µM. Wnt-LIGHT cells, Wnt3a-driven luciferase reporter, luminescence. shares compounds with Gli-Sufu antag;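 active means mean inhibition above about 25%, limit read from the data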
Rh123 counter – Rhodamine 123 counter-screen of mitochondrial pore hits; shares compounds with MPTP block; isolated mitochondria, membrane potential, Rhodamine 123 fluorescence; inhibition, % at 10 µM; 5,000 compounds, 78% hits; AID 624504; in the data active means inhibition above about 22%;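 further: 0% = DMSO vehicle and 100% = positive control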
The depositor's hits bear a star; x = not tested or not shown.

SMILES	GRIN3A LBD mod	Beta cell apopt	MPTP block	Gli-Sufu antag	CSC inhib	Mdm2-MdmX inh	Mdm2 MdmX conf	Full FLuc ctr	Rh123 counter	others
Cc1ccc(N(CC(=O)NCCc2ccc(F)cc2)S(=O)(=O)c2ccc(Cl)c([N+](=O)[O-])c2)c(C)c1	0	7	68*	17	80*	100*	7	x	70*
CC1CC(C)CN(C(=O)Cn2c(-c3nonc3N)nc3ccccc32)C1 (centres undefined)	-1	2	4	-3	-2	23	x	x	x
COC(=O)c1ccc2nc(Nc3nc4c(F)cc(F)cc4s3)sc2c1	22*	-4	101*	49	45	88*	37	x	64*
COc1ccc(Nc2cc(C)nc3ncnn23)c(OC)c1	0	-8	-3	-1	-12	8	x	x	x
COc1ccc(-c2cc(=O)n(-c3ccc([N+](=O)[O-])cc3)[nH]2)cc1	9	5	97*	-10	126*	55*	13	x	71*
O=[N+]([O-])c1ccc(O)c(-c2nc(-c3ccccc3)c(-c3cccs3)[nH]2)c1	30*	49	91*	52	100*	85*	89*	49*	86*	Gli-Sufu confirm=70*;SufuKO cytotox=11;Wnt3a cs=67*
Cc1ccc(NC(=O)c2ccccc2NS(=O)(=O)c2ccc(F)cc2)cc1S(=O)(=O)N1CCCCC1	28*	36	95*	43	51	89*	91*	28	84*
O=C(CCNC(=O)N1CC(=O)Nc2ccccc21)NCCc1cccc(F)c1	0	x	-2	50	14	-5	x	x	x	Gli-Sufu confirm=18;SufuKO cytotox=2;Wnt3a cs=-6
Cc1ccc(/C=C2\SC(=S)N(CCCC(=O)Nc3ccccc3C(=O)O)C2=O)cc1	-3	4	2	22	0	-32	x	x	x
C=CCn1c(C)cc(C2=NNC(=NC(C)(C)C)SC2)c1C	-3	25	101*	72*	33	88*	93*	80*	76*	Gli-Sufu confirm=75*;SufuKO cytotox=50*;Wnt3a cs=98*
O=C(c1cc(C(=O)NCCc2ccccc2)c(=O)n(CCc2ccccc2)c1)c1cc(Cl)ccc1O	13*	17	98*	10	3	74*	54*	61*	79*
CN(C(=O)C1CCCC1)C1CCS(=O)(=O)C1 (centres undefined)	-1	-4	0	-11	7	12	x	x	x
CCc1cc2c(=O)n(Cc3ccco3)c(SCC(=O)NCC3CCCO3)nc2s1 (centres undefined)	-2	-4	0	18	-2	17	x	x	x
N#Cc1ccc(C(=O)Nc2cc(S(=O)(=O)N3CCOCC3)ccc2N2CCCC2)cc1	-4	-12	0	-21	-6	-18	x	x	x
S=C(Nc1ccc(Cl)c(Cl)c1)NC1CCCCC1	23*	37	96*	-17	66	85*	50*	62*	75*
COc1cc2c3c(cccc3c1)C(=O)N(CCN1CCCC1)C2=O	x	x	0	x	x	x	x	x	x
O=C1C(=Cc2ccc(Cl)cc2)CCc2ccccc21	x	x	2	x	x	x	x	x	x
Cc1cc(C(C#N)c2ccc(Cl)cc2)c(Cl)cc1NC(=O)c1cc(I)cc(I)c1O (centres undefined)	4	7	100*	-7	96*	54*	12	x	20

Screening results: PubChem, several laboratories
